CYP2C19 act – human CYP2C19 activators, primary screen, biochemical, luminescence; 96,000 tested, under 10 active; activation factor at 5 µM; recombinant CYP2C19, luciferin-H EGE luminescence; hits give high values; 0 = fully inhibited enzyme, 1 = untreated enzyme;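 active means activation factor of at least 2 at 5 µM in the primary screen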;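 further: 0 = wells with 2.5 mM tranylcypromine and 1 = vehicle-only wells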
Target sequence (P33261 whole entry, looked up): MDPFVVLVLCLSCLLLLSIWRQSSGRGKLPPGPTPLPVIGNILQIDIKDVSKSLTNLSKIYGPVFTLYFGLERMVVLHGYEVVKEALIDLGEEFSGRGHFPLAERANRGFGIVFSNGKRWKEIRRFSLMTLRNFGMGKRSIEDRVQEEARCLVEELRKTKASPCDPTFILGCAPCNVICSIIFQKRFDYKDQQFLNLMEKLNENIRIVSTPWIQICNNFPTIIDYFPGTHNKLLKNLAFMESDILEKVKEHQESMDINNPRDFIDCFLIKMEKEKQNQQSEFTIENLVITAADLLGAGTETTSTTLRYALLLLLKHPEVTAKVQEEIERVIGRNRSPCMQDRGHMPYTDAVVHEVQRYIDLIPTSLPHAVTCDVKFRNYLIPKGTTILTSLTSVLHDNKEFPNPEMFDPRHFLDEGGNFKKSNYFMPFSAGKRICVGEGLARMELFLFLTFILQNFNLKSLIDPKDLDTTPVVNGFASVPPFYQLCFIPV
Measles CPE – compounds protecting cells from measles virus cytopathic effect, primary screen, measles RdRp inhibitor project, single point, MLSMR library, absorbance; Measles virus-infected cells, CPE protection; protection (pct of control), % at 4 µM; 140,000 compounds, 1.5% hits; in the data active means protection mostly above about 24%, no sharp cut-off; inactive means mostly below about 26%
CYP2C19 inh – blockers of cytochrome P450 2C19 activity – biochemical, luminescence, ADME assay, primary screen; P33261; CYP2C19 Supersomes, luciferin-H EGE luminescence, 30 min; inhibition, % at 5 µM; 96,000 compounds, 21% hits; AID 778, 2007;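 active means CYP2C19 inhibition above a set limit at 5 µM in the primary screen, cut at about 50% in these data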;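 further: plate controls were negative control wells for no effect and 2.5 mM tranylcypromine positive control for full effect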
CYP2C9 activ – human CYP2C9 activators, primary screen, biochemical, luminescence; recombinant CYP2C9, luciferin-H conversion; hits give high values; factor 1 = untreated enzyme, 0 = blocked; activation factor at 5 µM; 96,000 compounds, 1.4% hits; AID 1024, 2008;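 active means activation factor of 2 or more for CYP2C9 at a 5 µM dose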;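 further: 0 = sulfaphenazole-blocked wells and 1 = vehicle-only wells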
CYP2C9 inhib – blockers of cytochrome P450 2C9 activity – biochemical, luminescence, ADME assay, primary screen. P11712. CYP2C9 Supersomes, luciferin-H conversion. inhibition, % at 5 µM. 96,000 compounds, 20% hits. AID 777, 2007;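 active means blocking of liver enzyme CYP2C9 beyond about 50% at 5 µM, limit read from the data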
* marks the source's active call; other numbers are inactive results; . = no result shown. Sampled rows, rich in hits. Any-hit rate of the full collection: about 22%.

SMILES | CYP2C19 act | Measles CPE | CYP2C19 inh | CYP2C9 activ | CYP2C9 inhib
COc1ccc(N2CCN(C(CNS(=O)(=O)c3cccs3)c3cccnc3)CC2)cc1 (configuration not stated) | 0.3 | 5 | 69* | 0.4 | 56*
Cc1ccccc1/C(N)=N/O | . | 2 | . | . | .
O=C(N/C(=C\c1cccc([N+](=O)[O-])c1)C(=O)N1CCCCC1)c1cccs1 | 1.1 | 8 | -7 | 1 | 0
CC1=CC(=O)C(C(C)C)=C/C1=N/OC(=O)c1cccc([N+](=O)[O-])c1 | 0.8 | 5 | 16 | 0.5 | 53*
O=C(NNC(=S)Nc1ccccc1)c1cccc(Br)c1 | 0.3 | 28 | 66* | 0.4 | 62*
COc1cccc(CN(Cc2ccco2)C(c2ccc(F)cc2)c2nnnn2C(C)(C)C)c1 (configuration not stated) | 0.6 | 12 | 44 | 0.5 | 51*
O=C(Cn1cnc2ccccc21)OCC(=O)N1CCc2ccccc2C1 | 0.9 | 16 | 5 | 0.9 | 7
N#Cc1nc(-c2ccco2)oc1N1CCC(C(N)=O)CC1 | 0.9 | 34 | 8 | 1 | -2
CCOC(=O)c1cc(-c2nnc(-c3ccc(Cl)cc3)o2)c(C)nc1C | 0.8 | 0 | 16 | 0.9 | 9
Nc1cc(N)nc(SCC(=O)N2CCc3ccccc32)n1 | 0.9 | 1 | 13 | 2.5* | -145
OCCOCCNc1ncnc2sc(-c3ccccc3)cc12 | 0.4 | 6 | 64* | 0.4 | 59*
Cc1cc2ccccc2c(=O)n1CC(=O)N1CCN(c2cccc(Cl)c2)CC1 | 1.1 | 9 | -8 | 1.2 | -20
Cc1cc(NC(=O)c2cc(C(C)C)on2)nn1Cc1ccc(Cl)cc1 | 0.3 | 23 | 65* | 0.6 | 40
O=C(/C(=C/O)N=Nc1ccccc1)c1ccncc1 | 0 | 6 | 96* | 0.3 | 68*
COc1ccc2nc(NC(C)=O)sc2c1 | 1 | 5 | 4 | 1 | -1
Cc1c(C#N)c2ccccc2n1CC(=O)NCCc1c[nH]c2ccccc12 | 0.6 | 11 | 41 | 0.6 | 42
Cc1ccc(NC(=O)c2ccco2)c(NC(=O)Cc2cccs2)c1 | 0.8 | 17 | 15 | 1 | 2
COC(=O)Nc1ccc2c(c1)N(C(=O)CCN1CCN3CCCC3C1)c1ccccc1S2 (configuration not stated) | 1 | 16 | -3 | 0.9 | 10
COc1ccc(OC)c(CNn2c(-c3cccc(C)c3)nc3ccccc3c2=O)c1 | 0.1 | 5 | 89* | 0.2 | 80*
COc1ccc(/C=N/NC(=S)NC2CCS(=O)(=O)C2)cc1 (configuration not stated) | . | 5 | . | . | .
O=C(C1CCCN(S(=O)(=O)c2cccc3nsnc23)C1)N1CCc2ccccc21 (configuration not stated) | 0.5 | 5 | 52* | 0.3 | 74*
Cc1ccc(C)c(NC(=O)CSc2ncnc3nc[nH]c23)c1 | 1 | 6 | 5 | 1 | -3
CSc1nnnn1-c1ccc(C(=O)OCC(=O)N2CCOCC2)cc1 | 1.1 | 8 | -11 | 1.2 | -18
S=C(Nc1cccc2ccccc12)NN1CCOCC1 | 0.2 | 4 | 75* | 0.2 | 81*
CCN(CCCNS(=O)(=O)c1ccc2c(c1)oc(=O)n2C)c1cccc(C)c1 | 0.4 | 29 | 59* | 1.3 | -27
SMILES | CYP2C19 act | Measles CPE | CYP2C19 inh | CYP2C9 activ | CYP2C9 inhib
COc1ccc2cc(CN(CC3CCCO3)S(=O)(=O)c3ccc(C(C)=O)cc3)c(=O)[nH]c2c1 (configuration not stated) | 0.6 | 11 | 35 | 0.4 | 60*
CCCCn1c(CCNC(=O)c2cccs2)nc2ccccc21 | 0.4 | 18 | 63* | 0.8 | 21
CCCCNS(=O)(=O)C1CCS(=O)(=O)C1 (configuration not stated) | 1.1 | 9 | -6 | 0.9 | 7
COc1ccc(C2CC(=O)c3c(C)nc(N4CCN(c5ccccc5)CC4)nc3C2)cc1 (configuration not stated) | 0.8 | . | 21 | 0.6 | 42
O=C(c1cccs1)N1CCN(S(=O)(=O)c2ccccc2)CC1 | 0 | 23 | 97* | 0.3 | 70*
COc1cccc(C(=O)N2CCN(C(=O)c3cccc(F)c3)CC2)c1 | . | 15 | . | . | .
CSc1ccccc1C(=O)Nc1cccc(N(C)S(C)(=O)=O)c1 | 0.7 | 16 | 27 | 0.7 | 34
Cc1nc2ncnn2c(C)c1CCC(=O)NCCCN1CCN(c2cccc(Cl)c2)CC1 | 1 | 1 | 2 | 1 | 5
CCC(Cc1ccccc1)NC(=O)C1CCC(CNc2c(N3CCCC3)c(=O)c2=O)CC1 (configuration not stated) | 0.9 | 4 | 10 | 0.9 | 8
Cc1ccc(C2C(C#N)=C(N)SC(N)=C2C#N)c(C)c1 | 0.5 | 9 | 54* | 0.7 | 31
CCCCCCn1c(N2CCN(c3cccc(Cl)c3)CC2)nc2c1c(=O)[nH]c(=O)n2C | 1.1 | 4 | -9 | 1 | 2
COc1cc(C(=O)NC2CC3CCCC(C2)N3CC(=O)Nc2ccccc2)cc(OC)c1OC (configuration not stated) | 0.2 | 14 | 81* | 0 | 97*
O=C(c1cc(-c2ccco2)on1)N1CCc2ccccc2C1 | 0.7 | 69* | 32 | 1 | -1
COc1cccc(/C=N/NC(=O)CN2C(=O)NC3NC(=O)NC32)c1 (configuration not stated) | . | 3 | . | . | .
Cc1sc2nc(CSc3nnc(Cc4cccs4)n3C3CCCCC3)[nH]c(=O)c2c1C | 0.7 | 2 | 30 | 0.8 | 24
CC(Sc1nncs1)C(=O)Nc1ccc(Cl)cn1 (configuration not stated) | . | 16 | . | . | .
Cc1ccc(CSc2nnc(-c3ccccc3N)c(=O)[nH]2)cc1 | 0.8 | 5 | 15 | 0.1 | 92*
CCC(C)N(C(=O)CSc1nc(-c2ccccc2)cs1)C1CCS(=O)(=O)C1 (configuration not stated) | 0.9 | 2 | 12 | 2.5* | -153
O=C(CSc1nc2ccccc2c(=O)n1-c1ccccc1)NCc1ccco1 | 0.6 | 8 | 43 | 0.8 | 23
O=C(Nc1cccc(C(F)(F)F)c1)C1CCCN1S(=O)(=O)c1cccc2cccnc12 (configuration not stated) | 0.5 | 15 | 47 | 0.5 | 48
COc1cc(Cn2c(C(=O)O)cc3sccc32)cc(OC)c1OC | 0.3 | 7 | 71* | 0.6 | 41
CC(CCc1ccco1)NC(=O)Nc1cccc(F)c1 (configuration not stated) | 0.2 | 5 | 84* | 0.2 | 83*
CC(=O)C1=C(C)NC(SCC(=O)c2ccc(Cl)cc2)=C(C#N)C1CC(C)C (configuration not stated) | 0 | 21 | 99* | 0 | 95*
COC(=O)c1ccc2c(c1)S(=O)(=O)NC(=NCc1ccco1)S2 | 0.8 | 85* | 22 | 1.2 | -22
O=C(CSc1cn(CCNC(=O)c2ccc3ccccc3c2)c2ccccc12)NCc1ccco1 | 0.7 | 7 | 26 | 0.9 | 9
Cc1ccc(CC2CC(=O)N(Cc3ccco3)C2=O)cc1 (configuration not stated) | 0.1 | 5 | 88* | 0.4 | 55*

High-throughput results: PubChem, several laboratories
